The structures appear in SMILES notation.

The experiment is described as follows: probe aNOTCH2 binding on compound microarray – biochemical, small-molecule microarray, 635/667 nm fluorescence, primary screen (AID 1121).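 Further: score merges feature fluorescence read at 667 nm with its signal to noise.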 Conditions: higher = more signal.
`CCCN1C(=O)[C@]2(CCS(=O)(=O)c3ccccc3)N=C(c3ccc(OCCCO)cc3)O[C@@H]2c2ccccc21`: the composite z-score is -0.0995.

For `CC(C)(C)C(=O)N[C@@H](c1ccc(Cl)cc1)[C@]1(C)C[C@H]1C1CCCCC1`, the composite z-score was determined as 0.347. `COc1cc(CO)cc(I)c1O[C@H]1C=C(C(=O)NCCO)C[C@@H](N(CCN2CCOCC2)C(=O)C2CCOC2)[C@@H]1O` (stereo partly specified) showed a composite z-score of -0.0729. The same measure for `C[C@]1(C(=O)NC2CC2)c2ccccc2C(=O)N(Cc2cc(C(F)(F)F)cc(C(F)(F)F)c2)[C@H]1c1ccc(CO)cc1`: -0.0712. For the compound `COCCOC(=O)N1C(=O)[C@@]2(c3ccccc31)[C@H](c1ccccc1OCCO)N1[C@H](c3ccccc3)[C@H](c3ccccc3)OC(=O)[C@H]1[C@@H]2C(=O)Nc1nc2ccccc2s1`, the composite z-score was -0.089. On to `CC(=O)NCCCC[C@@H]1NC(=O)[C@@H]2C[C@H](C(=O)NCCCCCCNC(=O)CS)[C@H](c3cccc(OCCO)c3)N2C1=O`, for which the composite z-score is -0.151.

For `CCCCC(=C=CC[C@@H](O)c1ccccc1OCCO)CCO`, the composite z-score was -0.0928.

Regarding `C=C(COC)/C(=C/C[C@H](OC(=O)c1ccncc1)c1ccc(OCCO)cc1)c1cnc2ccccc2c1`, the composite z-score was -0.0389. The same measure for `COC(=O)[C@@]1(Cc2ccc(F)cc2)[C@@H]2[C@@H](CC(=O)[C@H]2CC(=O)C(=O)N(C)C)CN1C(=O)c1ccccc1`: -0.041; for `NCCCCCNC(=O)[C@@H]1C[C@@H]2C(=O)N[C@@H](Cc3ccccc3)C(=O)N2[C@@H]1c1cccc(OCCO)c1`: -0.112; for `Cc1ccc(C(C)CC(O)C2C=CC3C(=O)N(C)C(=O)C3N2NC(=O)OC(C)(C)C)o1` (stereo unspecified): -0.0925.

The values are drawn from PubChem BioAssay.
